Assay results taken from PubChem BioAssay (NCI).
This is part of a sample that, as a whole, favours compounds with a hit. Of some 83,000 tested, about 20% had one in any assay.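 A percent growth of 40 corresponds to 60% growth inhibition; 0 means no net growth; -100 means all cells died. Active threshold: below 10.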 Unmarked numbers belong to inactive results. The source made the active and inactive calls.

Test system: MDA-MB-468 breast
Experiment: NCI-60 one-dose screen, 48 h (100 = growth as untreated, 0 = no growth, -100 = all killed)
Conditions: 10 µM unless noted

SMILES | growth
CC(C)(CC(=O)O)CC(=O)O | 96.4%
CCCCCCCCCCCCCCCCOc1ccccc1NC(=O)CC(C)=O | 111%
C=CCn1c(C)nc2cc(Nc3nc(N4CCCC4)nc4nc[nH]c34)ccc21 | 51.1%
CCCn1cnc2c(c1=N)C(c1ccc(OC)cc1)c1sc3c(C)cccc3c1O2 (stereo not given) | 50%
CC1(C)O[C@H]2OC3CCC(=O)CC3(O)[C@H]2O1 (stereo not given in full) | 98.5%
c1ccc2nc(N3CCOCC3)c(N3CCCCC3)nc2c1 | 94%
COc1ccc(C2CC(=O)c3c(nc4ccc(Cl)cc4c3N)C2)cc1 (stereo not given) | 104%
CC(=O)Nc1ccc2c(c1)C(N1CC3CCC(CC3)C1)c1ccccc1-2 (stereo not given) | 94%
N/C(=N\C(N)=N\c1nc2ccccc2s1)c1cccc(F)c1 | 92.9% [5 µM]
O=S(=O)(c1ccccc1)n1cc2c(c1)-c1nc(Nc3ncccn3)sc1CC2 | 46.3%
O=C(COc1ccc(/C=C2\C(=O)Nc3ccc(F)cc32)cc1)Nc1ccccc1 | 98.5%
CCc1nn2c(-c3cc(OC)c(OC)c(OC)c3)c(-c3cc(OC)c(OC)c(OC)c3)nc2s1 | 49.3%
CCOc1ccc(NC(=O)c2ccccc2-c2ccccc2C(=O)O)cc1 | 101%
O=C(Nc1ccc(Cl)cc1)Nc1nc2ccc(OC(F)(F)F)cc2o1 | 89%
CCOC(=O)c1ccc(N(C=O)CCC(=O)CCl)cc1 | 40.3%
CS(=O)(=O)CCNCc1ccc(-c2ccc3ncnc(Nc4ccc(OCc5cccc(F)c5)c(Cl)c4)c3c2)o1 | -56.5% (active)
CC(C)(C)CC(C)(C)Nc1c(-c2c(O)c3ccccc3oc2=O)nc2sccn12 | 86.6%
COc1cc(C2C=C(C)N=C3SC=C(C)N32)cc(OC)c1OC (stereo not given) | -74.2% (active)
COc1cc(/C=N/NC(=O)c2ccccc2Nc2cccc(C(F)(F)F)c2)ccc1O | 28.3%
C=C(C(N)=O)C(N)C(=O)O (stereo not given) | 121%

SMILES | growth
O=C1C(=O)c2ccccc2C(O)=C1CCCc1ccc(Oc2ccccc2)cc1 | 44.7%
CCNC(=O)Oc1ccc(/C(=C(/C)c2ccccc2)c2ccc(OCCN3CCCCCC3)cc2)cc1 | -16.9% (active)
Nc1c(C(=O)NC2CCCCC2)sc2nc3c(cc12)C(=O)CCC3 | 86.1%
Cc1ccc(/C=C/CC(=O)Nc2ccc(C(=O)Nc3ccc(F)cc3N)nc2)cn1 | 4.55% (active)
COc1cc(C(=O)c2c(-c3ccccc3)oc3c(OC)cccc23)cc(OC)c1O | 4.03% (active)
CCCCCCCCCCCCNC(=O)[C@H]1CSC(c2ccc(OC)c(F)c2)N1 (stereo not given in full) | -81.4% (active)
O=Cc1c(OCc2cnnn2CC(=O)Nc2ccc(Cl)cc2)ccc2ccccc12 | 104%
COc1cnc2c(c1)C(=O)c1c-2n(CCCN2CCCC2)c(=O)c2cc(F)ccc12 | -29.5% (active)
N#CSCC1CC(O)(c2ccccc2)CC(c2ccc(Cl)cc2)O1 (stereo not given) | 47.3%
O=C(/C=C/c1cc2ccccc2[nH]c1=O)c1ccc(Cl)cc1 | 15.4%
O=C(Nc1ccsc1C(=O)NC1CCCCC1)c1ccc(F)cc1 | 101%
Cc1nc2cnc(N)c(C#Cc3cncc(C(=O)Nc4ccc(Cl)c(C(F)(F)F)c4)c3)c2nc1C | 72.6%
O=C1/C(=C/c2ccc(OCc3ccccc3)cc2)Oc2cc(OCCN3CCCCC3)ccc21 | 48.3%
COC(=O)C1=C(C(=O)Nc2cccnc2)C2OC1(C(Cc1ccccc1)Oc1ccccc1)C1OC21 (stereo not given) | -66.3% (active)
CC/C=C\C[C@H](O)C/C=C1/C(=O)C(Cl)=C[C@@H]1C/C=C\CCCC(=O)OC | -62.1% (active)
CCN(c1ccc(C(=O)N2CCN(c3ccccc3)CC2)cc1)S(C)(=O)=O | 92.5%
CCN(CCO)CC(C)Nc1ccc([N+](=O)[O-])c2sc3ccccc3c(=O)c12 (stereo not given) | 21%
CC(=O)NC(C)(C)C(=O)N[C@@H](C)C(=O)NC(C)(C)C(=O)N[C@@H](C)C(=O)NC(C)(C)C(=O)N[C@@H](C)C(=O)N[C@@H](CCC(N)=O)C(=O)NC(C)(C)C(=O)N[C@H](C(=O)NC(C)(C)C(=O)NCC(=O)N[C@@H](CC(C)C)C(=O)NC(C)(C)C(=O)N1CCC[C@H]1C(=O)N[C@H](C(=O)NC(C)(C)C(=O)NC(C)(C)C(=O)N[C@@H](CCC(N)=O)C(=O)N[C@@H](CCC(N)=O)C(=O)N[C@H](CO)CC1CCCCC1)C(C)C)C(C)C | 3.04% [5 µM] (active)
COc1cc2c3cc1Oc1c(OC)c(OC)cc4c1C(Cc1ccc(O)c(c1)Oc1ccc(cc1)CC3N(C)CC2)N(C)CC4 (stereo not given) | -72.3% (active)
Nc1cc(Br)cc2c1[nH]c(=O)c1ccccc12 | -8.15% (active)
